Methyltransferases = Primary Screen for Target Class Profiling of Small Molecule Inhibitors of Methyltransferases. purified enzyme, MTase-Glo SAH luminescence; hits give low values. actives 3.9% (n = 25,000). calls only at 40 µM. AID 1745853, 2022; call rule not given here
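Each enzyme was assayed with SAM and its substrate. SAH formation detected by MTase-Glo luminescence; single-point 40 uM screen[…].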
* hit, by the source's call; i = inactive; + = active, no number; ! = not confirmed by another sample. The full list was thinned out, with hits kept by preference. % is set by controls: 0 for no effect and ±100 for the full control effect.

SMILES	Methyltransferases
CCNC(=O)Nc1ccc(-c2nc3c(c(N4CCOCC4C)n2)CCN(C2COC2)C3)cc1 (stereo not drawn)	i
CC(=O)c1c(C)cc(O[C@@H]2O[C@H](CO)[C@@H](O)[C@H](O)[C@H]2O)cc1O	i
CN(CCc1ccc(Nc2ncc(-c3cccnc3)s2)cc1)Cc1ccccc1	+
C=Cc1ccc(O[C@@H]2O[C@H](CO[C@@H]3O[C@@H](C)[C@H](O)[C@@H](O)[C@H]3O)[C@@H](O)[C@H](O)[C@H]2O)cc1	i
C[C@H]1[C@H](C)CC[C@]2(C(=O)O)CC[C@]3(C)C(=CC[C@@H]4[C@@]5(C)C[C@@H](O)[C@H](O)[C@@](C)(CO)[C@@H]5CC[C@]43C)[C@H]12	i
CN1C(=O)c2cc(C(=O)NCCCN3CCCCC3)nn2CC1(C)C(=O)NCc1ccc(F)cc1 (stereo not drawn)	i
CN(Cc1cccs1)Cc1cccn1C	i
Cc1ccc(Cn2c(=O)c3ccc(C(=O)NC(C)C)cc3n3c(=O)n(Cc4cccc(Cl)c4)nc23)cc1	i
CC(CCc1ccccc1)N1C(=O)c2cc3sccc3n2CC1(C)C(=O)NC1CCCCC1 (stereo not drawn)	i
C=C1C(=O)O[C@@H]2/C=C(\C)C(=O)/C=C/[C@](C)(O)C[C@@H](OC(=O)C(C)C)[C@@H]12	+
CN(CC(=O)N(Cc1ccc(C2CCCCC2)cc1)c1ccc(C(=O)O)cc1)S(=O)(=O)c1c(F)c(F)c(F)c(F)c1F	+
Cc1cccc(Cn2nc(C3CCCNC3)n(-c3ccccc3)c2=O)c1 (stereo not drawn)	i
O=C(NC1CCCC1)c1cc(-c2cccc(C(F)(F)F)c2)c2cccn2n1	i
Cc1[nH]nc2ccc(-c3cncc(OC[C@@H](N)Cc4ccccc4)c3)cc12	+
O=c1c2ccccc2n2c(=O)n(Cc3ccc(F)cc3)nc2n1CCc1ccccc1	i
CN1C(=O)c2cc(C(=O)NCCc3ccccc3)nn2CC1(C)C(=O)NC1CCCCC1 (stereo not drawn)	i
Nc1ccc(-c2ccc3ncc4ccc(=O)n(-c5cccc(C(F)(F)F)c5)c4c3c2)cn1	+
COc1ccc(C(C)NC(=O)c2c(C)sc3ccn(C)c(=O)c23)cc1 (stereo not drawn)	i
C=C(C)C(=O)O[C@H]1[C@H]2C(=C)C(=O)O[C@@H]2/C=C(\CO)CC/C=C(/C=O)[C@@H]1O	i
CCn1c(-c2nonc2N)nc2c(C#CC(C)(C)O)ncc(OCC3CCCNC3)c21 (stereo not drawn)	+
COc1ccc(CCO[C@@H]2O[C@H](CO[C@@H]3OC[C@H](O)[C@H](O)[C@H]3O)[C@@H](O)[C@H](O)[C@H]2O)cc1	+
O=C(O[C@@H]1O[C@H](CO)[C@@H](O)[C@H](O)[C@H]1O)c1ccccc1	i
Cc1ccc(N2C(=O)c3cc4occc4n3CC2(C)C(=O)NC2CCCC(C)C2C)cc1 (stereo not drawn)	i
Cc1ccc2c(c1)C1C=CCC1C(c1ccccc1Cl)N2 (stereo not drawn)	i
CCc1ccc(CNC(=O)c2cc3n(n2)CC(C)(C(=O)NCc2ccccc2)N(C)C3=O)cc1 (stereo not drawn)	i
SMILES	Methyltransferases
COC(=O)C1=C2Nc3ccccc3C23CCN2CCCC(C(C)O)(C1)C23 (stereo not drawn)	+
O=C(CCc1nnc2n(Cc3ccc(F)cc3)c(=O)c3ccccc3n12)NCc1ccc(F)cc1	i
O=C(NCc1nn(Cc2ccccc2)c2ccccc12)c1ccccc1C(F)(F)F	i
COC(=O)c1ncn2c1C(=O)N(c1ccc(C)c(C)c1)C(C)(C(=O)NCc1ccccc1)C2 (stereo not drawn)	i
CCN1C(=O)c2cc3ccccc3n2CC1(C)C(=O)NCC(=O)NCc1ccc(C)o1 (stereo not drawn)	i
CCc1cc2c(cc3n2CC(C)(C(=O)NC2CCCCC2)N(c2cc(C)cc(C)c2)C3=O)s1 (stereo not drawn)	i
COc1cccc2c1OCCCN(Cc1cn(-c3ccccc3)nn1)C2	i
Cc1ccc(CN2C(=O)c3ccc(-c4ccco4)n3CC2(C)C(=O)NC2CCCCC2)cc1 (stereo not drawn)	i
Cn1nc2n(Cc3ccccc3)c(=O)c3ccc(C(=O)NC4CCCC4)cc3n2c1=O	i
CCCn1c(=O)c2ccc(C(=O)NC(C)CC)cc2n2c(=O)n(CC(=O)NCc3ccc(C)cc3)nc12 (stereo not drawn)	i
Cc1cc2c(cc1Cl)N(C(=O)Nc1ccc(Oc3cccnc3C)nc1)CC2	i
COc1ccccc1CN1C(=O)c2nc3ccccc3n2CC1(C)C(=O)NC1CCCCC1 (stereo not drawn)	i
Cc1ccc(NC(=O)Cn2c(=O)oc3cc(S(=O)(=O)N4CC(C)CC(C)C4)ccc32)c(Cl)c1 (stereo not drawn)	i
CCN1CCCC1CNC(=O)c1cc(S(=O)(=O)CC)c(N)cc1OC (stereo not drawn)	i
Cc1cc(NC(=O)NCCN2CCC(O)(Cc3ccccc3)CC2)c2ccccc2n1	+
CCC(C)NC(=O)c1ccc2c(=O)n(C)c3nnc(SCc4ccc(Cl)cc4)n3c2c1 (stereo not drawn)	i
Cc1ccc(NC(=O)N2CCn3cccc3C2C(C)C)c(C)c1 (stereo not drawn)	i
CCn1nc(CNC(=O)c2c(F)cccc2Cl)c2ccccc21	i
CCCn1c(=O)c2ccccc2n2c(SCC(=O)Nc3ccccc3F)nnc12	i
Cc1ccc(-c2noc(-c3cccc(S(=O)(=O)N4CCN(c5cc(C)ccc5C)CC4)c3)n2)cc1	i
CC(C)CCNC(=O)C1(C)Cn2c(ccc2-c2ccco2)C(=O)N1CC(C)c1ccccc1 (stereo not drawn)	i
O=C(/C=C/c1ccccc1O)O[C@@H]1O[C@H](CO)[C@@H](O)[C@H](O)[C@H]1O	i
CCC1CCCCN1CCCNC(=O)CCn1ccc2cc(S(=O)(=O)N3CCCCC3)ccc21 (stereo not drawn)	i
COc1ncccc1-c1cc(-c2c(C)noc2C)c2cncn2c1	i
Cn1c(=O)n(C)c2cc(S(=O)(=O)N(Cc3ccccc3)C(=O)c3cccnc3)ccc21	i
SMILES	Methyltransferases
CCCn1c(=O)c2ccc(C(=O)NC(C)C)cc2n2c(=O)n(CC(=O)c3ccc(C)cc3C)nc12	i
C=C1C(=O)OC2C1CCC(=C)C1CC(OC(C)=O)C(=C)C12 (stereo not drawn)	+
CC1(C)CCC2=C(O1)c1ccccc1C(=O)C2=O	+
Cc1ccc(CN2C(=O)c3cc4ccccc4n3CC2(C)C(=O)NCCCOC(C)C)cc1 (stereo not drawn)	i
Cc1ccc(NC(=O)N2CCn3cccc3C2Cc2ccccc2)c(C)c1 (stereo not drawn)	i
CCOC(=O)c1cc2n(n1)CC(C)(C(=O)NCc1ccccc1OC)N(CCc1ccccc1Cl)C2=O (stereo not drawn)	i
NCC(O)(CS(=O)(=O)O)c1ccc(Cl)cc1 (stereo not drawn)	i
Cn1nccc1Nc1nccc(-c2ccn([C@H](CO)c3ccc(Cl)c(F)c3)c(=O)c2)n1	i
CSc1ccc(CNC(=O)c2cc3n(n2)CC(C)(C(=O)NCc2ccccc2)N(C)C3=O)cc1 (stereo not drawn)	i
COc1ccc(S(=O)(=O)NCc2nc(-c3ccc(OC)c(OC)c3)no2)cc1	i
CCCC1c2ccc(C)n2CCN1C(=O)Nc1cc(Cl)ccc1C(=O)OC (stereo not drawn)	i
O=C(NCc1ccccc1Cn1cccn1)c1ccc2cccc(F)c2n1	i
CC1(C)CC[C@]2(C(=O)O[C@@H]3O[C@H](CO)[C@@H](O)[C@H](O)[C@H]3O)CC[C@]3(C)C(=CCC4[C@@]5(C)C[C@@H](O)[C@H](O)[C@@](C)(CO)C5CC[C@]43C)C2[C@@H]1O (stereo partly drawn)	+
N#C/C(=C\c1ccc(O)c(O)c1)C(=O)NCCCNC(=O)/C(C#N)=C/c1ccc(O)c(O)c1	+!

Bioassay records (PubChem BioAssay)
